# PubChem BioAssay
# For some assays here: Measured potencies and affinities stand elsewhere. Activity calls are given as the source filed them.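 The calls were made as follows, unless noted: active = primary screen inhibitor hit that blocks the TRPC4 channel at some tested dose, yielding a dose curve; inactive = the rest.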
# Key:
# [1] = system: TRPC4 beta (transient receptor potential cation channel C4), mouse; test: activators of mouse TRPC4 channel, confirmation, cell-based, Fluo4 calcium, HEK293 TRPC4beta/mu-opioid, duplicates, 10 µM (AID 2426;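 active = fluorescence ratio normalized to control raised more than 50% in primary screen plus both repeat runs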;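 as to activation: percent rise of integrated ratio over buffer wells lacking compound which define 0%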); conditions: Fluo4 calcium fluorescence, at 10 µM; stronger effect = higher value
# [2] = system: transient receptor potential cation channel C4 beta (TRPC4), mouse; test: activators of mouse TRPC4 channel, confirmation, cell-based, second round, Fluo4, HEK293 TRPC4beta/mu-opioid, 1 µM (AID 2461;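 active = primary screen active and over 50% activation in each of two duplicate runs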;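 as to activation: 0% = wells without test compound as baseline of integrated fluorescence ratio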); conditions: Fluo4 calcium fluorescence, at 1 µM; stronger effect = higher value
# [3] = system: TRPC4 (transient receptor potential cation channel C4 beta), mouse; test: positive allosteric modulators of mouse TRPC4, confirmation, cell-based, second round, Fluo-4, HEK293 TRPC4beta/mu-opioid, 1 µM (AID 2554;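 active = primary screen hit whose fluorescence ratio, in both repeats, exceeds the weak agonist control mean by 3 SD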); conditions: DAMGO EC20, Fluo-4 calcium flux, at 1 µM; stronger effect = higher value
# [4] = system: TRPC4 beta (transient receptor potential cation channel C4), mouse; test: positive allosteric modulators of mouse TRPC4, confirmation, cell-based, Fluo-4, HEK293 TRPC4beta/mu-opioid (AID 2555;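 active = primary screen hit whose calcium fluorescence ratio, in both repeats, exceeds the weak agonist control mean by 3 SD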); conditions: DAMGO EC20, Fluo-4 calcium flux, at 10 µM; stronger effect = higher value
# [5] = target: Short transient receptor potential channel 4 (Mus musculus) (UniProt Q9QUQ5); test: inhibitors of mouse TRPC4 channel, confirmation, cell-based, Fluo4, HEK293 TRPC4beta/mu-opioid (AID 2636;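 active = calcium signal cut by more than 3 SD below the full-agonist control yet still positive, in both repeats and the earlier primary screen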); conditions: DAMGO, Fluo4 calcium flux, at 10 µM; stronger effect = higher value
# [6] = target: Short transient receptor potential channel 4 (Mus musculus) (UniProt Q9QUQ5); test: inhibitors of mouse TRPC4 channel, confirmation, cell-based, second round, Fluo4, HEK293 TRPC4beta/mu-opioid, 1 µM (AID 2637;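 active = calcium signal ratio cut to more than 3 SD under the fully stimulated control mean yet still positive, in both repeats and the primary screen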); conditions: Fluo4 calcium flux, DAMGO, at 1 µM; stronger effect = higher value
# [7] = target: Short transient receptor potential channel 4 (Mus musculus) (UniProt Q9QUQ5); test: mouse TRPC4 channel activators, dose response, cell-based, HEK293 TRPC4/mu-opioid, Fluo-4 calcium (AID 434937;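 active = primary screen activator hit with a dose response curve and TRPC4 channel activation at any tested dose; inactive = no activation, no dose response, or not a primary hit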)
# [8] = target: Short transient receptor potential channel 4 (Mus musculus) (UniProt Q9QUQ5); test: TRPC4 positive allosteric modulators, dose response, cell-based, HEK293 TRPC4/mu-opioid, Fluo-4 calcium, EC20 DAMGO (AID 434941;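 active = earlier screen potentiator hit that boosts the TRPC4 ion channel at some dose, with a dose response; inactive = no potentiation, no dose response, or not a prior hit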;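 also: calcium entry triggered by an EC20 dose of DAMGO at the co-expressed mu-opioid receptor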)
# [9] = target: Short transient receptor potential channel 4 (Mus musculus) (UniProt Q9QUQ5); test: mouse TRPC4 channel inhibitors, dose response, cell-based, HEK293 TRPC4/mu-opioid, Fluo-4 calcium (AID 434942)
# [10] = target: Short transient receptor potential channel 6 (Mus musculus) (UniProt Q61143); test: inhibition of mouse TRPC6 channel, confirmation, selectivity assay for TRPC4 inhibitor project, cell-based, HEK293, membrane potential dye, duplicate (AID 434948;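 active = active in primary screen and both duplicates, each dropping signal beyond three positive-control SD with fluorescence still positive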); conditions: HEK293 TRPC6, membrane potential dye fluorescence, at 10 µM, stimulated with maximal-effect acetylcholine; stronger effect = higher value
# [11] = target: Short transient receptor potential channel 6 (Mus musculus) (UniProt Q61143); test: activation of mouse TRPC6 channel, confirmation, selectivity assay for TRPC4 activator project, cell-based, HEK293, membrane potential dye, duplicate (AID 434950;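 active = membrane potential signal rise above negative control mean plus 3 SD in both duplicates, also active in the earlier TRPC4 screen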;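 as to activation: 0% = buffer only wells and 100% = acetylcholine maximal-effect wells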); conditions: HEK293 TRPC6, membrane potential fluorescence, at 10 µM; stronger effect = higher value
# [12] = target: Short transient receptor potential channel 6 (Mus musculus) (UniProt Q61143); test: TRPC6 potentiation by TRPC4 potentiator hits, confirmation, selectivity assay for TRPC4 potentiator project, HEK293 cells, membrane potential dye, duplicate (AID 434952;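 active = compound raising the membrane signal above positive-control mean plus 3 SD in both repeats, and a primary screen hit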); conditions: HEK293 TRPC6, membrane potential dye fluorescence, at 10 µM, maximal acetylcholine added after compound; stronger effect = higher value
# [13] = target: Short transient receptor potential channel 4 (Mus musculus) (UniProt Q9QUQ5); test: calcium flux activators in TRPC4/5HT1a cells, counter-screen for TRPC4 activator project, cell-based, second counter screen, HEK293 TRPC4/5HT1a, Fluo-4 (AID 434977;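 active = calcium signal rise above buffer-control mean plus 5 SD in both duplicates, and also a hit in the primary screen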;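 as to activation: plate controls were assay buffer for no effect and maximal serotonin response for full effect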); conditions: Fluo-4 calcium flux, at 10 µM; stronger effect = higher value
# [14] = calcium flux inhibitors in TRPC4/5HT1a cells, confirmation, counter-screen for TRPC4 inhibitor project, cell-based, second counter screen, HEK293 TRPC4/5HT1a, Fluo-4 (AID 434978;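 active = primary screen active whose calcium signal fell more than 3 SD beyond the full-serotonin control mean in both duplicate plates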;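 as to outcome: serotonin given first at submaximal then at maximal dose after compound preincubation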); conditions: Fluo-4 calcium flux, at 10 µM, serotonin added to trigger calcium flux; stronger effect = higher value
# [15] = system: TRPC4 (mouse), co-expressed with 5HT1a in HEK293; test: calcium flux potentiators in TRPC4/5HT1a cells, confirmation, counter-screen for TRPC4 potentiator project, cell-based, second counter screen, HEK293 TRPC4/5HT1a, Fluo-4 (AID 434979;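 active = signal rise over 3 SD above mean of control wells given weak agonist, in both repeats and first screen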); conditions: Fluo-4 calcium flux, at 10 µM, serotonin added at its EC20 dose; stronger effect = higher value
# [16] = calcium flux activation in mu-opioid HEK293 cells, confirmation, counter-screen for TRPC4 activator project, cell-based, HEK293 mu-opioid receptor line (AID 449723;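 active = hit in primary screen, with calcium signal over 5 SD above buffer well mean in both duplicates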;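 also: counter screen cells carry the mu-opioid receptor alone and lack TRPC4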); conditions: Fluo-4 calcium fluorescence, at 10 µM; stronger effect = higher value
# [17] = calcium flux enhancement in mu-opioid HEK293 cells, confirmation, counter-screen for TRPC4 allosteric potentiator project, cell-based, HEK293 mu-opioid receptor line (AID 449724;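 active = calcium signal rise more than 3 SD above the low-dose agonist control mean, in both duplicate plates and the primary screen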); conditions: Fluo-4 calcium flux, at 10 µM, compound added before EC20 DAMGO stimulus; stronger effect = higher value
# Sequence of Short transient receptor potential channel 4 (Mus musculus) (Q9QUQ5 whole entry, looked up): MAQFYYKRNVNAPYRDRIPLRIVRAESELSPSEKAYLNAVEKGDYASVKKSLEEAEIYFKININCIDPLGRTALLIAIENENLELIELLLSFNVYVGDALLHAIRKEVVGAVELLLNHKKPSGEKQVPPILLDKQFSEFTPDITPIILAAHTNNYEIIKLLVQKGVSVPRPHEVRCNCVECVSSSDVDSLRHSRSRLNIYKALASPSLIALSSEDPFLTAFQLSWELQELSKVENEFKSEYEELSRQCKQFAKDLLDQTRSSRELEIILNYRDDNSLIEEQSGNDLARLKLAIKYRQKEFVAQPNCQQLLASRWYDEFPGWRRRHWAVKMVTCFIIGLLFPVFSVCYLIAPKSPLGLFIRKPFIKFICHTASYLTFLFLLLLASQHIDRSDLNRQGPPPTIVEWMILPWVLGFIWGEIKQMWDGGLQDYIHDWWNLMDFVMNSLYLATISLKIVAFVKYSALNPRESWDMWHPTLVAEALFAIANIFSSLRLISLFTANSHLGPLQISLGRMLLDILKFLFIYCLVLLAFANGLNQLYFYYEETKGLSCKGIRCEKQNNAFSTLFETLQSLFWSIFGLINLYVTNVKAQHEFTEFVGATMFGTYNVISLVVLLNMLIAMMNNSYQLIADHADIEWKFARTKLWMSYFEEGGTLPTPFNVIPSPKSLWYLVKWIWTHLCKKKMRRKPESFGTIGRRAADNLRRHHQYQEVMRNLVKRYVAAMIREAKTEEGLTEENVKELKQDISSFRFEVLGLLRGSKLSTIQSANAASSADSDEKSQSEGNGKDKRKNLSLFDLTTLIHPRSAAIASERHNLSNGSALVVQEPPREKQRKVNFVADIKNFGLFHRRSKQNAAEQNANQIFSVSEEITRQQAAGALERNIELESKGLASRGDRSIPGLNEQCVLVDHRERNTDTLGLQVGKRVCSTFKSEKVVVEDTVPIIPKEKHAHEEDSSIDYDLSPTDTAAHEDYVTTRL
# Sequence of Short transient receptor potential channel 6 (Mus musculus) (Q61143 whole entry, looked up): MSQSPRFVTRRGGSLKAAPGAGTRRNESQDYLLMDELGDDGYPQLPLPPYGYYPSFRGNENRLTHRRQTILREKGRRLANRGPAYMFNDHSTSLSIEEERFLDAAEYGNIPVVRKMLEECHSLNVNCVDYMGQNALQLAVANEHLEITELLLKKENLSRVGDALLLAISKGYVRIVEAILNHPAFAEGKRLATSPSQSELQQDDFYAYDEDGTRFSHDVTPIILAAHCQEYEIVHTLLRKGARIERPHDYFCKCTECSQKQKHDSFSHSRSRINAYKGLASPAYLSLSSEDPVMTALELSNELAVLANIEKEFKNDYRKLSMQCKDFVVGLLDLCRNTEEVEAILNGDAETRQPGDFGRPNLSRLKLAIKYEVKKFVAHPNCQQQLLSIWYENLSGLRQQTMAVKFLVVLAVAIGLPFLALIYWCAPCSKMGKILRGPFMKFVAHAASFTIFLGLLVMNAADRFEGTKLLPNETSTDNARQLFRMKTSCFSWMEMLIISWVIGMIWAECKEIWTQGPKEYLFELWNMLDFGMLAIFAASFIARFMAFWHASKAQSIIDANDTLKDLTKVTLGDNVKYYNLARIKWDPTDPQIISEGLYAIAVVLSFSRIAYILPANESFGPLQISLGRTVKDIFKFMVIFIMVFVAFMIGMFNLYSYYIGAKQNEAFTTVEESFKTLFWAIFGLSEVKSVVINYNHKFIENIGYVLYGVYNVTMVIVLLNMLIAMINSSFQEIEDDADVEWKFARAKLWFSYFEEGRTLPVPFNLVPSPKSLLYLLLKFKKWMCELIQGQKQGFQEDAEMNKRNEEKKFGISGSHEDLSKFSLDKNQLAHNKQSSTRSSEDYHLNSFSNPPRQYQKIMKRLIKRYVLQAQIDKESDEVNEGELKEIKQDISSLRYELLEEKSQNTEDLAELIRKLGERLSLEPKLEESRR
smiles,measurement,setting,value
Cc1ccc(CS(=O)(=O)CCC(=O)NCCC2=CCCCC2)cc1,outcome,[1],inactive
same,outcome,[2],inactive
same,potentiation,[3],14% (active)
same,outcome,[4],inactive
same,outcome,[5],inactive
same,outcome,[6],inactive
same,outcome,[7],inactive
same,outcome,[8],inactive
same,outcome,[9],inactive
same,outcome,[10],inactive
same,outcome,[11],inactive
same,outcome,[12],inactive
same,outcome,[13],inactive
same,outcome,[14],inactive
same,potentiation,[15],18.2% (active)
same,outcome,[16],inactive
same,outcome,[17],inactive
COc1cc(=O)n2c(-c3ccccc3)csc2n1,outcome,[1],inactive
same,outcome,[2],inactive
same,outcome,[3],inactive
same,outcome,[4],inactive
same,inhibition,[5],39% (active)
same,outcome,[6],inactive
same,outcome,[7],inactive
same,outcome,[8],inactive
same,outcome,[9],inactive
same,outcome,[10],inactive
same,outcome,[11],inactive
same,outcome,[12],inactive
same,outcome,[13],inactive
same,outcome,[14],inactive
same,outcome,[15],inactive
same,outcome,[16],inactive
same,outcome,[17],inactive
CCCC(=O)Nc1c(-c2ccccc2)c(=O)c(C)nn1-c1ccc(Cl)cc1,outcome,[1],inactive
same,outcome,[2],inactive
same,outcome,[3],inactive
same,outcome,[4],inactive
same,outcome,[5],inactive
same,outcome,[6],inactive
same,outcome,[7],inactive
same,outcome,[8],inactive
same,outcome,[9],inactive
same,outcome,[10],inactive
same,activation,[11],33.5% (active)
same,outcome,[12],inactive
same,outcome,[13],inactive
same,outcome,[14],inactive
same,outcome,[15],inactive
same,outcome,[16],inactive
same,outcome,[17],inactive
CCOc1ccc(NS(=O)(=O)c2ccc(NC(=S)NC(=O)CC(C)C)cc2)cc1,outcome,[1],inactive
same,outcome,[2],inactive
same,outcome,[3],inactive
same,potentiation,[4],15% (active)
same,outcome,[5],inactive
same,outcome,[6],inactive
same,outcome,[7],inactive
same,outcome,[8],inactive
same,outcome,[9],inactive
same,outcome,[10],inactive
same,outcome,[11],inactive
same,outcome,[12],inactive
same,outcome,[13],inactive
same,outcome,[14],inactive
same,potentiation,[15],6.51% (active)
same,outcome,[16],inactive
same,outcome,[17],inactive
CCCn1nc(C(=O)NC2CCCc3ccccc32)c2ccccc2c1=O (stereo unspecified),outcome,[1],inactive
same,outcome,[2],inactive
same,outcome,[3],inactive
same,potentiation,[4],22% (active)
same,outcome,[5],inactive
same,outcome,[6],inactive
same,outcome,[7],inactive
same,outcome,[8],inactive
same,outcome,[9],inactive
same,outcome,[10],inactive
same,outcome,[11],inactive
same,outcome,[12],inactive
same,outcome,[13],inactive
same,outcome,[14],inactive
same,potentiation,[15],19.5% (active)
same,outcome,[16],inactive
same,outcome,[17],inactive
O=[N+]([O-])c1ccc(N2CCN(CCOc3nonc3-c3ccccc3)CC2)c(Cl)c1,outcome,[1],inactive
same,outcome,[2],inactive
same,potentiation,[3],10% (active)
same,potentiation,[4],34% (active)
same,outcome,[5],inactive
same,outcome,[6],inactive
same,outcome,[7],inactive
same,outcome,[8],inactive
same,outcome,[9],inactive
same,outcome,[10],inactive
same,outcome,[11],inactive
same,outcome,[12],inactive
same,outcome,[13],inactive
same,outcome,[14],inactive
same,potentiation,[15],20.3% (active)
same,outcome,[16],inactive
same,outcome,[17],inactive
CCCn1c(=O)c(C(=O)NCC2CCCO2)c(O)c2ccccc21 (stereo unspecified),outcome,[1],inactive
same,outcome,[2],inactive
same,potentiation,[3],16% (active)
same,potentiation,[4],11% (active)
same,outcome,[5],inactive
same,outcome,[6],inactive
same,outcome,[7],inactive
same,outcome,[8],inactive
same,outcome,[9],inactive
same,outcome,[10],inactive
same,outcome,[11],inactive
same,outcome,[12],inactive
same,outcome,[13],inactive
same,outcome,[14],inactive
same,potentiation,[15],7.45% (active)
same,outcome,[16],inactive
same,outcome,[17],inactive
O=C1CC(NS(=O)(=O)c2cccs2)CN1c1ccccc1 (stereo unspecified),outcome,[1],inactive
same,outcome,[2],inactive
same,outcome,[3],inactive
same,potentiation,[4],14% (active)
same,outcome,[5],inactive
same,outcome,[6],inactive
same,outcome,[7],inactive
same,outcome,[8],inactive
same,outcome,[9],inactive
same,outcome,[10],inactive
same,outcome,[11],inactive
same,outcome,[12],inactive
same,outcome,[13],inactive
same,outcome,[14],inactive
same,potentiation,[15],29.8% (active)
same,outcome,[16],inactive
same,outcome,[17],inactive
Cn1c(CN2CCN(c3ccccc3NS(C)(=O)=O)CC2)nc2ccccc21,outcome,[1],inactive
same,outcome,[2],inactive
same,outcome,[3],inactive
same,outcome,[4],inactive
same,outcome,[5],inactive
same,outcome,[6],inactive
same,outcome,[7],inactive
same,outcome,[8],inactive
same,outcome,[9],inactive
same,outcome,[10],inactive
same,outcome,[11],inactive
same,outcome,[12],inactive
same,outcome,[13],inactive
same,outcome,[14],inactive
same,outcome,[15],inactive
same,outcome,[16],inactive
same,outcome,[17],inactive
CCOc1ccc(OCC(O)CNC2CCN(Cc3ccccc3)CC2)cc1 (stereo unspecified),activation,[1],144% (active)
same,activation,[2],94% (active)
same,outcome,[3],inactive
same,outcome,[4],inactive
same,inhibition,[5],36% (active)
same,outcome,[6],inactive
same,outcome,[7],inactive
same,outcome,[8],inactive
same,outcome,[9],inactive
same,inhibition,[10],34.5% (active)
same,activation,[11],83% (active)
same,outcome,[12],inactive
same,activation,[13],35.4% (active)
same,inhibition,[14],25.6% (active)
same,outcome,[15],inactive
same,outcome,[16],inactive
same,outcome,[17],inactive
NC(=S)N/N=C1/CCSc2ccc3ccccc3c21,outcome,[1],inactive
same,outcome,[2],inactive
same,outcome,[3],inactive
same,potentiation,[4],25% (active)
same,outcome,[5],inactive
same,outcome,[6],inactive
same,outcome,[7],inactive
same,outcome,[8],inactive
same,outcome,[9],inactive
same,outcome,[10],inactive
same,outcome,[11],inactive
same,outcome,[12],inactive
same,outcome,[13],inactive
same,outcome,[14],inactive
same,potentiation,[15],18.7% (active)
same,outcome,[16],inactive
same,outcome,[17],inactive
C=CCNC(=S)N1CCN(C2CCCCC2)CC1,outcome,[1],inactive
same,outcome,[2],inactive
same,potentiation,[3],53% (active)
same,potentiation,[4],36% (active)
same,outcome,[5],inactive
same,outcome,[6],inactive
same,outcome,[7],inactive
same,outcome,[8],inactive
same,outcome,[9],inactive
same,outcome,[10],inactive
same,outcome,[11],inactive
same,outcome,[12],inactive
same,outcome,[13],inactive
same,outcome,[14],inactive
same,potentiation,[15],18.6% (active)
same,outcome,[16],inactive
same,outcome,[17],inactive
CCSc1ccccc1C(=O)NCCc1ccccc1,outcome,[1],inactive
same,outcome,[2],inactive
same,outcome,[3],inactive
same,outcome,[4],inactive
same,outcome,[5],inactive
same,outcome,[6],inactive
same,outcome,[7],inactive
same,outcome,[8],inactive
same,outcome,[9],inactive
same,outcome,[10],inactive
same,outcome,[11],inactive
same,outcome,[12],inactive
same,outcome,[13],inactive
same,outcome,[14],inactive
same,outcome,[15],inactive
same,outcome,[16],inactive
same,outcome,[17],inactive
